Structures are written as SMILES. Entries with a potency or affinity are not part of this list. Calls of active or inactive are those of the source.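 The calls were made as follows: active = falling luciferase signal whose fitted half-maximal concentration is at most twice the top tested dose; inconclusive = flat inhibition between 30 and 70% or a poor curve fit; inactive = the rest.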

A short description of the experiment: off-target signal loss in HeLa-CEM21 co-culture – HeLa F-luc CTL cells, cherry-picked, counter-screen for HIV-1 Env fusion inhibitor project, dose response (AID 652040).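 Also: more negative values mean stronger loss of luciferase signal.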 The note with it: HeLa-F-luc CTL cells with CEM21, firefly luciferase counterscreen; series mostly up to 35 µM.
In the case of `CCC(=NCc1ccc(F)cc1)c1c(O)n(C)c(=O)n(C)c1=O`, the molecule was called inactive.
For `CCC(=NCCc1c[nH]c2ccccc12)c1c(O)n(C)c(=O)n(C)c1=O`, the outcome was inactive.
In the case of `Cn1nc(-c2ccc(OCC(=O)N3CCN(Cc4ccccc4)CC3)cc2)c2ccccc2c1=O`, the call was inactive.

For the origin of these results see PubChem BioAssay AID652040 (Broad Institute, 2013).
